Source: PubChem BioAssay
Values joined by “and” are separate entries in the source; they are usually repeats but may differ in a detail not shown here. Equal entries are not always repeated. Active and inactive are the calls of the source.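 The calls were made as follows, unless noted: active = compounds whose cell count with miR-34 switched on is under 0.7 times the count with it off; inactive = the rest.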

What was measured:
[1] = sensitizers of A549 cells to miR-34 induction, primary screen, imaging, A549 dox-inducible miR-34, nuclei and caspase counts (AID 1347080); conditions: A549 miR-34 inducible, Hoechst nuclei count, 48 h
[2] = survival rescue of mitochondrial mutant cells in low glucose, primary screen, MELAS cybrids, Rieske KO mouse fibroblasts, CellTiter-Glo (AID 1508586;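 active = mean z-score across replicates of 1.96 or higher in either the MELAS or the Rieske mutant cell line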;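 also: z relative to plate mean and SD of compound and empty wells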)
[3] = stronger effect = lower value, cell number ratio, induced over uninduced
[4] = measured here: relative caspase fold change +Dox/-Dox
[5] = measured here: total cells with miR-34 induction, stronger effect = lower value
[6] = measured here: total cells without miR-34 induction
[7] = MELAS cybrid survival, CellTiter-Glo 48 h, stronger effect = higher value
[8] = Rieske KO mouse fibroblast survival, CellTiter-Glo 72 h
Also: test concentration not given here.

| Structure (SMILES) | fold change [1, 3] | fold change [1, 4] | cell count [1, 5] | cell count [1, 6] | z-score [2, 7] | z-score [2, 8] |
| --- | --- | --- | --- | --- | --- | --- |
| CN(C)CCCCC(=O)Nc1ccc(NC(=S)NC(=O)c2ccc(C(C)(C)C)cc2)cc1 | 1.13 (inactive) and 1.1 (inactive) | 0.871 and 0.667 | 4160 and 3360 | 3670 and 3070 | 0.0334 (inactive) | -0.0265 |
| CC(=O)Nc1ccc(NC(=S)NC(=O)c2ccc(C(C)(C)C)cc2)cc1 | 1 (inactive) and 1.05 (inactive) | 1.21 and 0.561 | 1820 and 1680 | 1820 and 1600 | -0.38 (inactive) | 0.0517 |
| CC(C)CCNC(=O)C(CC(C)C)NC(=O)C1OC1C(=O)O (configuration not stated) | 0.919 (inactive) | 0.36 | 8670 | 9430 | -0.356 (inactive) | 0.0853 |
| COc1cc2c(cc1O)CC[C@@H]1[C@H]2CC[C@]2(C)C(O)CC[C@@H]12 (some centres not stated) | 1.05 (inactive) | 0.703 | 1820 | 1740 | 1.32 (inactive) | 0.434 |
| O=C(C=Cn1cnc(-c2cc(C(F)(F)F)cc(C(F)(F)F)c2)n1)NNc1cnccn1 | 1.07 (inactive) | 0.543 | 2320 | 2170 | -0.213 (inactive) | -7.28 |
| CC(C)(Cc1ccc2ccccc2c1)NCC(O)COc1cccc(Cl)c1C#N (configuration not stated) | 0.92 (inactive) | 0.745 | 8560 | 9310 | -0.327 (inactive) | 0.584 |
| CCCSc1nc(NC2CC2c2ccc(F)c(F)c2)c2nnn(C3CC(OCCO)C(O)C3O)c2n1 (configuration not stated) | 0.894 (inactive) | 0.998 | 6430 | 7190 | -0.266 (inactive) | -0.123 |
| CCC1OC(=O)C(C)C(OC2C[C@@](C)(OC)C(O)C(C)O2)C(C)C(OC2OC(C)CC(N(C)C)C2O)[C@](C)(O)CC(C)CN(C)C(C)C(O)[C@]1(C)O (some centres not stated) | 0.925 (inactive) | 0.82 | 8110 | 8770 | -0.213 (inactive) | 0.708 |
| CC(C)CC(NC(=O)CNC(=O)c1cc(Cl)ccc1Cl)B1OC(=O)CC(CC(=O)O)(C(=O)O)O1 (configuration not stated) | 0.814 (inactive) | 0.899 | 1600 | 1960 | -0.37 (inactive) | -3.79 |
| OCC1OC(c2ccc(Cl)c(Cc3ccc(OC4CCOC4)cc3)c2)C(O)C(O)C1O (configuration not stated) | 0.997 (inactive) | 0.234 | 8710 | 8730 | -0.39 (inactive) | -0.293 |
| OCc1ccccc1OC1OC(CO)C(O)C(O)C1O (configuration not stated) | 0.944 (inactive) | 0.784 | 9350 | 9900 | -0.348 (inactive) | 0.733 |
| CC(CCC(=O)O)C1CC[C@H]2[C@@H]3CC(O)[C@@H]4CC(O)CC[C@]4(C)[C@@H]3CC[C@]12C (some centres not stated) | 0.928 (inactive) | 0.729 | 9520 | 10300 | -0.299 (inactive) | 0.38 |
| CCC(C)C(=O)OC1CC(O)C=C2C=CC(C)C(CCC(O)CC(O)CC(=O)O)[C@H]21 (some centres not stated) | 0.937 (inactive) | 0.958 | 7720 | 8230 | 0.0242 (inactive) | -0.0533 |
| CCN(CC)CCN(Cc1ccc(-c2ccc(C(F)(F)F)cc2)cc1)C(=O)Cn1c(SCc2ccc(F)cc2)nc(=O)c2c1CCC2 | 0.577 (active) | 1.58 | 1110 | 1920 | -0.397 (inactive) | -1.15 |
| Cc1c(Cc2ccc3ccccc3n2)c2cc(F)ccc2n1CC(=O)O | 0.985 (inactive) | 0.424 | 6920 | 7030 | 0.326 (inactive) | -0.0715 |
| Cn1c(=O)c(F)c(Nc2ccc(I)cc2F)c2c(=O)n(CC(O)CO)cnc21 (configuration not stated) | 1.04 (inactive) | 0.57 | 3130 | 3010 | -0.414 (inactive) | -1.17 |
| O=C(Nc1ccc(S(=O)(=O)Nc2ccccc2Cl)c(Cl)c1)c1ccccn1 | 0.91 (inactive) | 0.513 | 8160 | 8970 | -0.368 (inactive) | -0.0416 |
| O=C(c1cccc(Cl)c1F)N1CCN(Cc2cccc(Nc3nccs3)n2)CC1 | 0.822 (inactive) | 4.5 | 2250 | 2740 | -0.421 (inactive) | -0.143 |
| CC(=O)C1CC[C@H]2[C@@H]3CCC4=CC(=O)CC[C@]4(C)[C@@H]3CC[C@]12C (some centres not stated) | 0.844 (inactive) | 1.47 | 7050 | 8360 | -0.493 (inactive) | -0.487 |
| O=C1C(Cc2ccc(O)cc2)N2C(=O)CCN(C(=O)NCc3ccccc3)[C@H]2CN1Cc1cccc2ccccc12 (some centres not stated) | 1.06 (inactive) | 0.528 | 2850 | 2690 | -0.585 (inactive) | -0.172 |
| O=C(O[C@H]1CN2CCC1CC2)N1CCc2ccccc2C1c1ccccc1 (some centres not stated) | 0.932 (inactive) | 0.636 | 6880 | 7380 | -0.171 (inactive) | 0.000903 |
| Cc1onc(-c2c(Cl)cccc2Cl)c1C(=O)NC1C(=O)N2C1SC(C)(C)C2C(=O)O (configuration not stated) | 0.869 (inactive) | 0.56 | 8500 | 9780 | -0.165 (inactive) | -0.146 |
